# Measurements from PubChem BioAssay (NCATS).
# Inconclusive results are not listed. A call without a number means that no potency is given here. Active and inactive are the calls of the source. Unless noted, the call rests on the fitted dose curve; in most records, active means well fitted curve in the direction sought with a large enough effect; inconclusive means small, poorly fitted or top-dose-only effect, or another doubt; inactive means no such curve, though single readings can be large; an effect the other way counts as inactive or inconclusive.
# Experiments:
# [1] = molecular target: Cytochrome P450 3A4 (Homo sapiens) (UniProt P08684); assay: qHTS Assay for Activators of Cytochrome P450 3A4 (AID 885); further: nearly all actives have a fitted effect of over 65% in size
# Procedure, shortened: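 Signal was normalized against complete inhibition by 57 uM ketoconazole. The reaction used 20nM CYP3A4 with 25uM Luciferin-PPXE, 10-min compound preincubation and a 60-min NADPH-supported step at RT.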
# [2] = molecular target: Mitogen-activated protein kinase 10 (Mus musculus) (UniProt Q61831); assay: JNK3 AlphaScreen Assay (AID 530; active means well fitted curve in either direction with a large enough effect, not every such curve was filed as active;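 further: kinase came from lysate of stimulated human HepG2 cells; signal reports phosphorylation of biotinylated GST-cJun 1-79 at Ser73 with 10 µM ATP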)
# Procedure, shortened: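 JNK3 came from HepG2 lysates pre-activated with IL-1beta and TNF-alpha and phosphorylated biotinylated GST-cJun (1-79) at 10 uM ATP, pH 7.6, room temperature. Compounds were titrated. AlphaScreen signal used anti-phospho-cJun (Ser73) antibody.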
# [3] = system: AA1029; assay: qHTS profiling for inhibitors of Plasmodium falciparum proliferation (AID 504749); further: nearly all actives have a fitted effect of over 60% in size; further: potency means the concentration at half of the fitted maximal effect; conditions: P. falciparum in erythrocytes, SYBR Green DNA, 72 h; series mostly up to 12.8 µM
# Procedure, shortened: (§1)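 P. falciparum-infected erythrocytes (0.3% parasitemia, 2.5% hematocrit final) were exposed to compounds for 72 h at 37 C in 5% CO2, then lysed with SYBR Green buffer overnight at room temperature; parasite DNA fluorescence was normalized to artemisinin and DMSO controls.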
# [4] = system: CP185; assay: as above; conditions: P. falciparum in erythrocytes, SYBR Green DNA, 72 h; series mostly up to 12.8 µM
# Procedure, shortened: as §1
# [5] = system: CP192; assay: as above; conditions: P. falciparum in erythrocytes, SYBR Green DNA, 72 h; series mostly up to 12.8 µM
# Procedure, shortened: as §1
# [6] = system: CP247; assay: as above; conditions: P. falciparum in erythrocytes, SYBR Green DNA, 72 h; series mostly up to 12.8 µM
# Procedure, shortened: as §1
# [7] = system: CP256; assay: as above; conditions: P. falciparum in erythrocytes, SYBR Green DNA, 72 h; series mostly up to 12.8 µM
# Procedure, shortened: as §1
# [8] = system: CP260; assay: as above; conditions: P. falciparum in erythrocytes, SYBR Green DNA, 72 h; series mostly up to 12.8 µM
# Procedure, shortened: as §1
# [9] = system: CP265; assay: as above; conditions: P. falciparum in erythrocytes, SYBR Green DNA, 72 h; series mostly up to 12.8 µM
# Procedure, shortened: as §1
# [10] = system: ICS; assay: as above; conditions: P. falciparum in erythrocytes, SYBR Green DNA, 72 h; series mostly up to 12.8 µM
# Procedure, shortened: as §1
# [11] = system: P93_24; assay: as above; conditions: P. falciparum in erythrocytes, SYBR Green DNA, 72 h; series mostly up to 12.8 µM
# Procedure, shortened: as §1
# [12] = system: P94_40; assay: as above; conditions: P. falciparum in erythrocytes, SYBR Green DNA, 72 h; series mostly up to 12.8 µM
# Procedure, shortened: as §1
# [13] = system: PAD; assay: as above; conditions: P. falciparum in erythrocytes, SYBR Green DNA, 72 h; series mostly up to 12.8 µM
# Procedure, shortened: as §1
# [14] = system: PC26; assay: as above; conditions: P. falciparum in erythrocytes, SYBR Green DNA, 72 h; series mostly up to 12.8 µM
# Procedure, shortened: as §1
# [15] = system: TAB109; assay: as above; conditions: P. falciparum in erythrocytes, SYBR Green DNA, 72 h; series mostly up to 12.8 µM
# Procedure, shortened: as §1
# [16] = system: TAB165; assay: as above; conditions: P. falciparum in erythrocytes, SYBR Green DNA, 72 h; series mostly up to 12.8 µM
# Procedure, shortened: as §1
# [17] = system: CP211; assay: as above; conditions: P. falciparum in erythrocytes, SYBR Green DNA, 72 h; series mostly up to 12.8 µM
# Procedure, shortened: as §1
# [18] = system: CP297; assay: as above; conditions: P. falciparum in erythrocytes, SYBR Green DNA, 72 h; series mostly up to 12.8 µM
# Procedure, shortened: as §1
# [19] = system: CP194; assay: as above; conditions: P. falciparum in erythrocytes, SYBR Green DNA, 72 h; series mostly up to 12.8 µM
# Procedure, shortened: as §1
# [20] = system: CP291; assay: as above; conditions: P. falciparum in erythrocytes, SYBR Green DNA, 72 h; series mostly up to 12.8 µM
# Procedure, shortened: as §1
# Cytochrome P450 3A4 (Homo sapiens), sequence (P08684 whole entry, looked up): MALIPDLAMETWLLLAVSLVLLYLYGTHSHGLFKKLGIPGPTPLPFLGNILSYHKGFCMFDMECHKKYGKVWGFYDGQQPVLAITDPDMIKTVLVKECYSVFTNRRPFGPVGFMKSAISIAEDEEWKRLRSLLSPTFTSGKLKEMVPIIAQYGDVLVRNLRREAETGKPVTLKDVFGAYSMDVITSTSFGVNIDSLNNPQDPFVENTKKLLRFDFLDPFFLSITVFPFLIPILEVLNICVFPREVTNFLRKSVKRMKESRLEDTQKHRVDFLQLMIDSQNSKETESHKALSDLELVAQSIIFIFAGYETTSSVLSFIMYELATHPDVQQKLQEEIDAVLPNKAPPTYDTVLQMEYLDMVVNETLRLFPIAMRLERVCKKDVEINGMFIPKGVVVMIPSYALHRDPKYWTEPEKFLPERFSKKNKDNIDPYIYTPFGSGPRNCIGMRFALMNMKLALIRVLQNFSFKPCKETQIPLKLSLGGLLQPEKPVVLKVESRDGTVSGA
smiles,measurement,setting,value
c1ccc2c(c1)CCCc1cc(NCCN3CCOCC3)nnc1-2,Potency,[1],inactive
O[C@@](CCN1CCCCC1)(c1ccccc1)[C@@H]1C[C@H]2C=C[C@@H]1C2,Potency,[2],inactive
CN(C/C=C\c1ccccc1)Cc1cccc2ccccc12,Potency,[2],inactive
same,Potency,[3],inactive
same,Potency,[4],inactive
same,Potency,[5],inactive
same,Potency,[6],inactive
same,Potency,[7],inactive
same,Potency,[8],inactive
same,Potency,[9],inactive
same,Potency,[10],11.2 µM (active)
same,Potency,[11],inactive
same,Potency,[12],inactive
same,Potency,[13],inactive
same,Potency,[14],inactive
same,Potency,[15],inactive
same,Potency,[16],inactive
O=C(O)[C@@H]1[C@@H]2C[C@H]3c4[nH]c5ccccc5c4CCN3C[C@@H]2CC[C@@H]1O,Potency,[14],inactive
CN1CCC[C@@H](CC2c3ccccc3Sc3ccccc32)C1,Potency,[2],inactive
same,Potency,[4],inactive
same,Potency,[5],inactive
same,Potency,[17],inactive
same,Potency,[6],inactive
same,Potency,[7],inactive
same,Potency,[18],inactive
same,Potency,[13],inactive
COc1ccc(-c2cc(=O)c3c(O)cc(O)cc3o2)cc1,Potency,[2],inactive
same,Potency,[1],inactive
CO[C@@H]1CC[C@@]2(C)[C@@H](CC[C@@]3(C)[C@H]2CC=C2[C@H]4CC(C)(C)[C@H](O)[C@@H](OC(C)=O)[C@]4(CO)[C@H](O)C[C@]23C)[C@@]1(C)CO (tested in a mixture with another compound),Potency,[2],inactive
CC1(C)S[C@@H]2[C@H](NC(=O)[C@@H](N)c3ccc(O)cc3)C(=O)N2[C@H]1C(=O)O,Potency,[2],inactive
COc1ccccc1OC[C@H](O)CO,Potency,[3],inactive
same,Potency,[4],inactive
same,Potency,[5],inactive
same,Potency,[19],inactive
same,Potency,[17],inactive
same,Potency,[6],inactive
same,Potency,[7],inactive
same,Potency,[8],inactive
same,Potency,[9],inactive
same,Potency,[20],inactive
same,Potency,[18],inactive
same,Potency,[10],inactive
same,Potency,[11],inactive
same,Potency,[12],inactive
same,Potency,[13],inactive
same,Potency,[14],inactive
same,Potency,[15],inactive
same,Potency,[16],inactive
CN1[C@H](CC(=O)c2ccccc2)CCC[C@H]1C[C@@H](O)c1ccccc1,Potency,[2],inactive
CCN(CC)CCOC(=O)[C@@H](Cc1cccc2ccccc12)C[C@@H]1CCCO1,Potency,[2],inactive
same,Potency,[3],inactive
same,Potency,[4],inactive
same,Potency,[19],inactive
same,Potency,[17],inactive
same,Potency,[6],inactive
same,Potency,[7],inactive
same,Potency,[8],inactive
same,Potency,[9],inactive
same,Potency,[20],inactive
same,Potency,[18],inactive
same,Potency,[10],inactive
same,Potency,[11],inactive
same,Potency,[12],inactive
same,Potency,[13],inactive
same,Potency,[15],inactive
same,Potency,[16],inactive
COC(=O)[C@@H]1[C@@H]2C[C@H]3c4[nH]c5cc(OC)ccc5c4CCN3C[C@@H]2C[C@H](OC(=O)/C=C\c2cc(OC)c(OC)c(OC)c2)[C@H]1OC,Potency,[3],3.16 µM (active)
same,Potency,[4],inactive
same,Potency,[10],4.47 µM (active)
same,Potency,[11],3.16 µM (active)
same,Potency,[14],6.42 µM (active)
same,Potency,[16],3.16 µM (active)
C[C@@H]1C[C@H](OC(=O)c2ccccc2O)CC(C)(C)C1,Potency,[2],inactive
CC1(C)S[C@@H]2[C@H](NC(=O)COc3ccccc3)C(=O)N2[C@H]1C(=O)O (tested in a mixture with another compound),Potency,[2],inactive
CC[C@H](C(=O)[C@H](C)[C@H](O)[C@H](C)CCc1ccc(C)c(O)c1C(=O)O)[C@H]1O[C@](CC)([C@@H]2CC[C@@](O)(CC)[C@H](C)O2)C[C@H]1C,Potency,[2],inactive
same,Potency,[1],inactive
CO[C@@H]1C[C@H](O[C@H]2[C@@H](C)[C@H](O[C@@H]3O[C@@H](C)C[C@@H](N(C)C)[C@@H]3OC(C)=O)[C@H](C)C[C@]3(CO3)C(=O)[C@H](C)[C@H](OC(C)=O)[C@H](C)[C@H](C)OC(=O)[C@@H]2C)O[C@H](C)[C@@H]1OC(C)=O,Potency,[3],inactive
same,Potency,[4],inactive
same,Potency,[5],inactive
same,Potency,[19],inactive
same,Potency,[17],inactive
same,Potency,[6],inactive
same,Potency,[7],inactive
same,Potency,[8],inactive
same,Potency,[9],inactive
same,Potency,[20],inactive
same,Potency,[18],inactive
same,Potency,[10],inactive
same,Potency,[11],inactive
same,Potency,[12],inactive
same,Potency,[13],inactive
same,Potency,[14],inactive
same,Potency,[15],inactive
same,Potency,[16],inactive
C[C@@]12C=CC(=O)C=C1CC[C@H]1[C@H]3CC[C@](O)(C(=O)CO)[C@]3(C)CC(=O)[C@@H]12,Potency,[2],inactive
COc1cccc(-c2nc(NCCc3c[nH]c4ccc(OC)cc34)c3ccccc3n2)c1,Potency,[2],inactive
same,Potency,[1],inactive
CC[N+]1(C)[C@@H]2CC[C@H]1CC(OC(=O)[C@H]1CC[C@@](C(=O)OC3C[C@H]4CC[C@@H](C3)[N+]4(C)CC)(c3ccccc3)c3ccccc31)C2 (stereo partly specified),Potency,[2],inactive
CCCCC[C@H](O)/C=C\[C@H]1[C@H](C/C=C\CCCC(=O)O)[C@@H](O)C[C@H]1O (tested in a mixture with another compound),Potency,[2],inactive
same,Potency,[3],inactive
same,Potency,[4],inactive
same,Potency,[5],inactive
same,Potency,[19],inactive
same,Potency,[17],inactive
same,Potency,[6],inactive
same,Potency,[7],inactive
same,Potency,[8],inactive
same,Potency,[9],inactive
same,Potency,[20],inactive
same,Potency,[18],inactive
same,Potency,[10],inactive
same,Potency,[11],inactive
same,Potency,[12],inactive
same,Potency,[13],inactive
same,Potency,[14],inactive
same,Potency,[15],inactive
same,Potency,[16],inactive
CC(C)(C)NC(=O)[C@@H]1C[C@H]2CCCC[C@@H]2CN1C[C@H](O)[C@H](Cc1ccccc1)NC(=O)[C@@H](CC(N)=O)NC(=O)c1ccc2ccccc2n1,Potency,[2],inactive
Cc1cc2ccc(=O)oc2cc1OC[C@@H](O)C(C)(C)O,Potency,[2],inactive
C[C@H]1CS(=O)(=O)CCN1/N=C\c1ccc([N+](=O)[O-])o1,Potency,[2],inactive
same,Potency,[3],inactive
same,Potency,[4],inactive
same,Potency,[5],inactive
same,Potency,[19],inactive
same,Potency,[17],inactive
same,Potency,[6],inactive
same,Potency,[7],inactive
same,Potency,[9],inactive
same,Potency,[20],inactive
same,Potency,[18],inactive
same,Potency,[10],inactive
same,Potency,[11],inactive
same,Potency,[12],inactive
same,Potency,[13],inactive
same,Potency,[14],inactive
same,Potency,[16],inactive
